# MITF TRPM1 inh: inhibitors of MITF-driven TRPM1 promoter in melanoma cells; inhibition, % at 12.5 µM; actives 0.83% (n = 330,000); SK-MEL-5 TRPM1 promoter luciferase, 24 h; AID 488899;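 active means mean inhibition across replicates of 60% or more, whatever share of single replicates reaches that level; inconclusive means some that reach 60%, reason not given; inactive means mean inhibition across replicates below 60%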
# MITF act: MITF TRPM1 promoter activation in melanoma cells; actives 0.75% (n = 300,000); activation, % at 12.5 µM; SK-MEL-5 TRPM1-promoter luciferase, 24 h; % of positive control, neutral wells = 0; AID 588334;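 active means mean activation of at least 80% with every replicate also reaching 80%; inconclusive means mean reaches 80% but some replicate falls short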;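 further: 0% = neutral control wells and 100% = parthenolide positive control wells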
# Wnt act: activates Wnt/beta-catenin signaling in a reporter cell assay; activation, % at 9.35 µM; AID 743398; actives 1.2% (n = 300,000); activator, plate reader; in the data active means activation above about 30%, passing the limit was not always enough; inconclusive means no clear call, values can overlap the other calls;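 further: 0% = neutral control wells and 100% = positive control wells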
# C2C12 statin: suppression of simvastatin myotoxicity; C2C12 myotubes + simvastatin, ATP luminescence, 48 h; scaled: DMSO 0, geranylgeraniol control 100; rescue of ATP level, % at 7.49 µM; actives 0.78% (n = 330,000); AID 602340;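 active means mean ATP rescue above about 67%, or every replicate alone reaching that limit, limit read from the data, passing the limit was not always enough; inconclusive means no clear call, values can overlap the other calls; inactive means mean under the limit and some replicate under it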;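 further: myotubes were challenged with 10 µM simvastatin during compound exposure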
# esBAF inh: inhibitors of esBAF chromatin remodeling in mouse ES cells; Bmi1-luciferase knock-in reporter, 24 h; 100% = twice the neutral-well signal; actives 2% (n = 350,000); reporter increase, % at 12.5 µM; in the data active means activation above about 40%; inconclusive means no clear call, values can overlap the other calls;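 further: 0% = median of the plate's neutral control wells and 100% = double that signal; a rise in the Bmi1 reporter signal indicates esBAF inhibition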
# EBV LMP1 NFkB: inhibitors of Epstein-Barr LMP1-induced NF-kappaB reporter | LMP1-induced NF-kappaB luciferase reporter cells, luminescence | inhibition, % at 12.5 µM | actives 0.69% (n = 350,000); in the data active means inhibition above about 41%; inconclusive means no clear call, values can overlap the other calls;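 further: 0% = neutral control wells and 100% = reference inhibitor control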
# Starred values were filed as active, the others as inactive; ? = inconclusive; · = not tested or not shown. Only some compounds are listed: those with a hit (about 4% of all), similar ones and a draw of the others.
SMILES,MITF TRPM1 inh,MITF act,Wnt act,C2C12 statin,esBAF inh,EBV LMP1 NFkB
Cc1cccc(C)c1-n1nnnc1C(c1cccc2ccccc12)N1CCC(n2c(=O)[nH]c3ccccc32)CC1 (stereo not given),·,·,-3,-33,-5,·
CN1C(=O)/C(=C\c2ccc(N3CCCCC3)o2)C(=O)NC1=S,-33,·,50*,12,21,-6
COc1ccc(C2=CC(c3ccc4c(c3)OCO4)c3c(c4ccccc4oc3=O)O2)cc1OC (stereo not given),4,·,-4,·,·,4
CC(C)(C)N1CC(C(=O)c2ccccc2)C1c1ccccc1 (stereo not given),-5,4,2,·,·,-10
O=C(Nc1ccc(Cl)c(Cl)c1)c1ccco1,-60,54,9,2,60*,-14
O=C(OCc1ccccc1)N1CCC2CC1c1cc(N3Cc4ccccc4-n4nncc4C3)ccc12 (stereo not given),·,·,?,3,77*,-74
COc1cc2cc(C(=O)N3CC(COS(C)(=O)=O)c4ccc(O)cc43)[nH]c2c(OC)c1OC (stereo not given),110*,·,·,·,·,90*
NC(=O)c1cn(C2OC(CO)C(O)C2O)c2ncnc(N)c12 (stereo not given),84*,-82,-21,-173,-25,81*
CCCC[C@@H](C)C[C@@H](C)C(=O)N(C)[C@@H](CC(C)C)C(=O)N[C@H](C(=O)N(C)[C@H](C(=O)N1C[C@@H](O)C[C@H]1C(=O)N1C(=O)C=C[C@@H]1C)C(C)C)C(C)OC(C)=O (stereo not given in full),100*,-99,·,-333,-71,4
Cc1nc2ccccc2n1C1CCN(Cc2nnnn2CCc2ccccc2)CC1,-11,·,·,-3,-5,47*
O=C(C1CC(c2ccc(Cl)c(Cl)c2)=NO1)N1CCC2(CC1)OCCO2 (stereo not given),-114,117*,·,2,80*,-22
Cc1ccc(C)c(C2(O)CC(C)N(C)CC2C)c1 (stereo not given),-10,14,·,1,-2,-3
CCn1nc(-c2ccccc2)nc2c(=O)n(C)c(=O)nc1-2,99*,-99,·,0,0,-4
CN1CCN(c2ccc3c(c2)S(=O)(=O)c2ccccc2C3=O)CC1,-90,93*,25,24,-2,-8
CC(C)(O)/C=C/C(=O)C(C)(O)C1C(O)CC2(C)C3CC=C4C(C=C(O)C(=O)C4(C)C)C3(C)C(=O)CC12C (stereo not given),·,-92,-9,·,·,45*
Cc1nn(Cc2ccccc2)c(C)c1C(=O)OCC(=O)NC1CCS(=O)(=O)C1 (stereo not given),-13,15,·,·,·,-4
C=C1C(=O)OC2CC(C)C3C=CC(=O)C3(C)C(O)C12 (stereo not given),100*,-99,·,·,·,93*
O=Cc1cn(Cc2c(F)cccc2Cl)nc1-c1ccccc1,-22,21,-4,-7,-11,-1
Nc1ccccc1C(=O)OCc1ccc([N+](=O)[O-])cc1,-52,54,4,4,57*,-26
CC(O)C1C=CC=CC(=O)OC2CC3OC4C5OC5(C)C(O)CC4(COC(=O)C(O)C(C)CCO1)C2(C)C31CO1 (stereo not given),79*,-79,-3,·,·,88*
CCCOC(=O)COc1cc(C)cc2oc(=O)c3c(c12)CCC3,2,0,·,10,6,-9
COc1nc(NC(C)C)nc(NC(C)C)n1,14,-15,·,-2,2,-6
O=c1c2ccccc2nc(-c2ccccc2)n1-c1ccncc1,5,·,-3,-4,-6,-48
Cc1ccc(C(=O)C2CN(C)CC2C(=O)c2ccc(C)cc2)cc1 (stereo not given),-14,13,·,-5,60*,-9
CC1CCC/C=C/C2CC(O)CC2C(O)/C=C/C(=O)O1 (stereo not given),85*,-84,-32,-198,-65,-172
SMILES,MITF TRPM1 inh,MITF act,Wnt act,C2C12 statin,esBAF inh,EBV LMP1 NFkB
CSCCC(NC(=O)CCC(=O)OC1CC[C@H]2[C@@H]3CC[C@H]4CC(=O)CC[C@]4(C)[C@H]3CC[C@]12C)C(=O)O (stereo not given in full),-3,2,0,4,-1,1
Cc1cccc(NP(C)(=O)c2nc3c(s2)CCCC3)c1 (stereo not given),-44,48,-1,143*,25,-33
NC(=Nc1ccccc1)NN=Cc1c[nH]c2ccccc12,88*,-87,-16,·,·,4
CC(C)C[C@H](NC(=O)[C@@H]1CCCN1C(=O)[C@@H](N)Cc1ccc(O)cc1)C(=O)NCC(N)=O,4,-5,-1,-1,5,66*
C=C1C(=O)O[C@H]2[C@H]1[C@H](OC(=O)CC(=O)O[C@@H]1C[C@@H](C)[C@@H]3C=CC(=O)[C@@]3(C)[C@H]3OC(=O)C(=C)[C@H]13)C[C@@H](C)[C@H]1C=CC(=O)[C@]12C,10,-9,14,-24,-16,-7
CCC(=Nc1ccc2c(c1)CCC2)c1c(O)n(C)c(=O)n(C)c1=O,8,-13,·,112*,9,12
COc1cccc(CNC(=O)CCC(=O)N2C[C@H]3C[C@H](C2)c2cccc(=O)n2C3)c1OC,-3,5,1,0,1,-9
C[C@@H]1O[C@@H](O[C@H]2C[C@@H](O)[C@]3(CO)[C@@H]4C(CC[C@]3(O)C2)[C@@]2(O)CC[C@H](C3COC(=O)C3)[C@@]2(C)C[C@H]4O)[C@H](O)[C@H](O)[C@H]1O (stereo not given in full),79*,-78,-29,6,-6,53*
CC(=NCc1cccnc1)c1c(O)n(-c2ccccc2C)c(=O)[nH]c1=O,-1,4,-2,11,0,-4
O=C1NC(=O)C(=Cc2ccc(-c3ccc(Cl)cc3)o2)C(=O)N1,68*,-64,·,4,9,1
CC1=CC2OC3CC4OC(=O)C=CC=CC(C(C)O)OCC(O)C5(C)OC5C(=O)OCC2(CC1O)C4(C)C31CO1 (stereo not given),90*,·,-9,·,·,97*
Cc1cc(N(CCCl)CCCl)ccc1C=NNC(=O)Cc1cc(=O)oc2cc(O)ccc12,0,0,12,4,-9,35
O=C(Nc1ccc(OC(=O)N2CCCC2)cc1)N1CCOCC1,-9,11,-1,8,-9,-1
CNC(=O)Oc1ccc(-c2cn3cc(C)ccc3n2)cc1,20,-19,-5,·,·,64*
CC1CCC(C(C)C)C(OC(=O)Cn2c(COc3ccccc3)[n+](C)c3ccccc32)C1 (stereo not given),97*,-96,-1,-69,-31,-4
O=C1C(=O)c2cccc3cccc1c23,2,5,-11,·,·,6
CCc1nc(N2CCNCC2)c(C#N)c2c1CSC(C)(C)C2,-9,·,-1,-13,-7,-14
CC(=O)NC(Cc1ccc(N(CCCl)CCCl)cc1)C(=O)NC(C(=O)O)C(C)C (stereo not given),-21,4,0,·,·,2
CN1/C(=C\C=Nc2ccccc2)C(C)(C)c2ccccc21,6,-6,-2,85*,-46,1
CC1Oc2cc3c(-c4c(O)cc(O)c5c(O)c6c(cc45)OC(C)C(C)C6=O)c(O)cc(O)c3c(O)c2C(=O)C1C (stereo not given),82*,-82,·,-158,-59,29
CN1/C(=C\C=C2C(=O)NC(=O)NC2=O)C(C)(C)c2ccccc21,-13,9,-5,·,·,1

# Screening data from PubChem BioAssay.
